# About 83,000 compounds went through this panel and 20% of them were active in at least one assay; those are over-represented in the sample as a whole.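 The endpoint reported here, percent growth, reads 100 for growth as untreated, 0 for no net growth and -100 for all cells dead.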 Unmarked numbers belong to inactive results. Calls of active or inactive are those of the source. Rule for the calls: active = growth percent below 10; inactive = the rest.
# What was measured:
# Experiment in all cases: NCI-60 one-dose screen, 48 h (100 = growth as untreated, 0 = no growth, -100 = all killed)
# Conditions in all cases: 10 µM
# HCT-15 colon = test system: HCT-15 colon
# HT29 colon = test system: HT29 colon
# SNB-75 CNS = test system: SNB-75 CNS
# U251 CNS = test system: U251 CNS
# PC-3 prostate = test system: PC-3 prostate
# SK-MEL-5 melanoma = test system: SK-MEL-5 melanoma
# UACC-62 melanoma = test system: UACC-62 melanoma
# LOX IMVI melanoma = test system: LOX IMVI melanoma
# SK-MEL-28 melanoma = test system: SK-MEL-28 melanoma
SMILES,growth (HCT-15 colon),growth (HT29 colon),growth (SNB-75 CNS),growth (U251 CNS),growth (PC-3 prostate),growth (SK-MEL-5 melanoma),growth (UACC-62 melanoma),growth (LOX IMVI melanoma),growth (SK-MEL-28 melanoma)
Cc1ccc(C(=O)CSc2nnc(-c3c[nH]c4ccccc34)n2-c2ccccc2)cc1,43.8%,7.13% (active),-1.21% (active),9.78% (active),43%,32.9%,23.9%,-19.5% (active),49%
CC(=O)Nc1ccc(-c2cn(-c3cccc(C(=O)Nc4ccc(F)c(C(F)(F)F)c4)c3)nn2)cn1,20.7%,6.65% (active),119%,-47.8% (active),43.1%,86.1%,55.9%,8.57% (active),60.3%
COc1cnc2c(c1)C(=O)c1c-2n(CCCNCCO)c(=O)c2cc(OC)c(OC)cc12,32.3%,12.1%,59.6%,20.8%,43.2%,12%,-2.88% (active),-78% (active),70.2%
O=C(Nc1nc2ccc([N+](=O)[O-])cc2s1)Nc1cc(Cl)ccc1I,-58.2% (active),-42.2% (active),-42% (active),-23.5% (active),-14.7% (active),-94.3% (active),-54.1% (active),-82.4% (active),-52.7% (active)
Cc1ccc(CSc2nc(Cl)c(C#N)c(-c3ccc(F)cc3)n2)cc1,54.4%,38.4%,126%,68.8%,42.6%,–,77.2%,85.8%,93.9%
CC(=O)c1cc(C(=O)c2ccc3c(c2)NC(=O)CO3)n2ccc3ccccc3c12,71.1%,56.5%,114%,26.5%,80.3%,57.6%,–,56.5%,88.4%
Cc1ccc(-c2nc(Nc3ccc(S(N)(=O)=O)cc3)c3ccccc3n2)cc1,1.3% (active),14.6%,87.6%,49.7%,39.5%,74.4%,78.5%,-71.5% (active),75.8%

# Source: PubChem BioAssay (NCI)
